Data from article PMC5540273 (PLoS ONE, 2017).

What follows are compounds tested on T1, GRK2. Conditions: concentration: 1 μM, replicates: in singlicate; n = 1.
T1 construct: gene ADRBK1
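Note: KINOMEscan kinase panel screen.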

Row | SMILES | %Inh [%]
1 | Nc1ncc(-c2cccnc2)c2scc(-c3ccc4c(c3)CCN4C(=O)Cc3ccccc3)c12 [GSK683281] | 0
2 | c1ccc(Oc2ccc(Nc3ccnc4cc(-c5ccc(CNCCN6CCOCC6)o5)ccc34)cc2)nc1 [GW567145] | 0
3 | Cl.Cl.NCC(NCc1ccc(-c2ccnc3[nH]ccc23)s1)c1ccccc1 (stereo not drawn) [GSK1321565] | 0
4 | CCn1c(-c2nonc2N)nc2c(C#CC(C)(C)O)nc(OC[C@H](N)c3ccccc3)cc21 [GSK943949] | 11
5 | O=C(Nc1cccc(-c2nn3ncccc3c2-c2ccnc(Nc3ccccc3)n2)c1)c1c(F)cccc1F [GSK198271] | 0
6 | CCS(=O)(=O)c1ccc(OC)c(Nc2nccc(-c3c(-c4cccc(NC(=O)c5c(F)cccc5F)c4)nn4ncccc34)n2)c1 [GSK326180] | 0
7 | C[C@@H](Oc1cc(-n2cnc3cc(-c4ccnc(NCCS(C)(=O)=O)c4)ccc32)sc1C(N)=O)c1ccccc1Cl [GSK907232] | 0
8 | Oc1cc(Nc2ccnc3cc(I)ccc23)ccc1F [GW552771] | 0
9 | Nc1ncc(-c2ccc3nccc(-c4ccncc4)c3c2)cc1S(=O)(=O)N1CCOCC1 [GSK1627798] | 0
10 | Cl.Cl.NCC(C(=O)Nc1cc(Br)c(-c2ccnc3[nH]ccc23)s1)c1ccccc1 (stereo not drawn) [GSK1269851] | 13
11 | COc1ccc(Nc2nccc(N3CCC(NC(=O)Nc4cccc(OC)c4)C3)n2)cc1 (stereo not drawn) [GSK1379742] | 0
12 | Cc1cccc(NC(=O)Nc2ccc(Oc3ncnc4ccn(C)c34)cc2)c1 | 0
13 | O=C(Nc1ccccc1F)NC1CCN(c2ccnc(Nc3ccc(F)cc3)n2)CC1 [GSK1379800] | 0
14 | COc1cccc(C2=C(Nc3ccc(Cl)c(C(=O)O)c3)C(=O)NC2=O)c1 [SB-390769] | 0
15 | O=c1[nH]cc(-c2ccc(N3CCOCC3)cc2)c2sc(-c3cn[nH]c3)cc12 [GSK2276055] | 9
16 | COc1ccc(Nc2nccc(NCCNC(=O)c3cc4ccccc4s3)n2)cc1 [GSK1379896] | 3
17 | O=C(Nc1cccc(-c2nn3ccccc3c2-c2ccnc(Nc3cccc(C(F)(F)F)c3)n2)c1)c1c(F)cccc1F [GSK292658] | 0

Row | SMILES | %Inh [%]
18 | COc1cccc(-c2ccc3c(NC(=O)C4CC4)n[nH]c3n2)c1 [SB-710903] | 0
19 | Cc1cccc(Nc2nc(N[C@H]3CCNC3)ncc2C(N)=O)c1.Cl [GSK2197149] | 0
20 | Fc1ccc(-c2ncn(C3CCNCC3)c2-c2ccnc(Oc3ccc(-c4ccccc4)cc3)n2)cc1 [SB-245391] | 12
21 | O=C(NC1CCN(c2ccnc(Nc3ccc(F)cc3)n2)C1)c1cc2ccccc2s1 (stereo not drawn) [GSK1379716] | 14
22 | COc1cccc(C(=O)Nc2cccc(Oc3ccc4nc(NC(=O)C5CC5)cn4n3)c2)c1 | 0
23 | Cl.NC(=O)c1cccc(Nc2nccc(Nc3ccc(Oc4c(Cl)cccc4Cl)c(Cl)c3)n2)c1 [GW659009] | 0
24 | O=C(Nc1n[nH]c2cc(-c3ccoc3)ccc12)C1CC1 [SB-738481] | 0
25 | Cl.c1ccc(-c2ccc3c(Nc4ccc5[nH]ccc5c4)ccnc3c2)nc1 [GW440138] | 0
26 | COc1ccc(-c2coc3ccc(-c4nnc(SCc5ccc(OC)c(C(F)(F)F)c5)o4)cc23)cc1 | 0
27 | COc1cc2c(cc1OCCN1CCNCC1)ncc1c3ccc(C#N)cc3[nH]c21 | 0
28 | CN(c1ccc(NC(=O)Nc2cc(C(F)(F)F)ccc2F)cc1)c1ccnc(Nc2ccc(S(N)(=O)=O)cc2)n1 [GW809893] | 13
29 | Cn1cc(-c2ccc3c(c2)CCN3C(=O)Cc2cccc(F)c2)c2c(N)ncnc21 [GSK2603358] | 0
30 | CN(C)Cc1ccc(-c2ccc3c(Nc4ccc(Oc5ccccn5)cc4)ccnc3c2)o1 [GW567148] | 0
31 | c1ccc(-c2n[nH]cc2Nc2ccnc3ccccc23)nc1 [GW694077] | 0
32 | COc1ccc(CNC(=O)NC2CCN(c3ccnc(Nc4ccc(F)cc4)n3)CC2)cc1 [GSK1379788] | 0
33 | COc1cc(Nc2nccc(-c3c(-c4cccc(NC(=O)c5c(F)cccc5F)c4)nn4ncccc34)n2)cc(OC)c1OC [GSK327238] | 0
